Holding throughout (details): mRNA level, 48 h; actives raise or lower the signal
Read-out in one test: MYC, MYC (gene 4609)
The test can be described thus: LTEA_HepaRG_MYC: Life Technologies and Expression Analysis (LTEA) Assay for MYC using HepaRG (AID 2283518). A digest of the protocol:
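HepaRG, ~100,000 cells/well, collagen I; 48 h plating; serum-free induction medium; 48 h dosing, duplicate, 100 uM top, half-log, 0.5% DMSO; total RNA → qRT-PCR MYC; gain/loss fit vs DMSO.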

Read-out in test [1]: Paternally Expressed 10 (PEG10), PEG10 (gene 23089)
The test can be described thus: LTEA_HepaRG_PEG10: Life Technologies and Expression Analysis (LTEA) Assay for Paternally Expressed 10 (PEG10) using HepaRG (AID 2283520). The procedure, abridged:
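HepaRG, 48 h post-plating → serum-free induction medium → 48 h chemical exposure (duplicate, 8-pt, max 100 uM, half-log, 0.5% DMSO) → lysis in RLT → TaqMan qRT-PCR for PEG10, ACTB/GAPDH/POLR2A normalisation.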

Read-out in test [2]: Nuclear factor NF-kappa-B p105 subunit (Homo sapiens) (UniProt P19838)
The test is described as follows: LTEA_HepaRG_NFKB1: Life Technologies and Expression Analysis (LTEA) Assay for Nuclear Factor Kappa B Subunit 1 (NFKB1) using HepaRG (AID 2283521).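 As to outcome: differentiated human HepaRG liver cells in serum-free induction medium.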 A digest of the protocol: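 NFKB1 transcript was measured by TaqMan qRT-PCR on Fluidigm arrays, normalised to three housekeeping genes and fitted in both directions against 0.5% DMSO. HepaRG cells were dosed in duplicate for 48 h in serum-free induction medium, eight half-log steps from 100 uM.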

Read-out in test [3]: Protein phosphatase 2A (PPP2R4), PTPA (gene 5524)
The test is described as follows: LTEA_HepaRG_PPP2R4: Life Technologies and Expression Analysis (LTEA) Assay for Protein phosphatase 2A (PPP2R4) using HepaRG (AID 2283522). A digest of the protocol: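 Readout is PPP2R4 transcript level by microfluidic qRT-PCR after 48 h chemical treatment of human HepaRG liver cells. Concentrations spanned 100 uM downward in half-log steps; gain or loss of signal was fitted relative to DMSO.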

Read-out in test [4]: Phosphatase and tensin (PTEN), PTEN (gene 5728)
The test is described as follows: LTEA_HepaRG_PTEN: Life Technologies and Expression Analysis (LTEA) Assay for Phosphatase and tensin (PTEN) using HepaRG (AID 2283523). A digest of the protocol:
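Read-out is PTEN transcript level by multiplexed TaqMan qRT-PCR after 48 h chemical treatment of human HepaRG cultures in serum-free induction medium. Concentrations spanned 100 uM downward in half-log steps, 0.5% DMSO throughout; activity fitted in both directions against vehicle.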

Read-out in test [5]: solute carrier (SLC22A1), SLC22A1 (gene 6580)
The test can be described thus: LTEA_HepaRG_SLC22A1: Life Technologies and Expression Analysis (LTEA) Assay for solute carrier (SLC22A1) using HepaRG (AID 2283524).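 As to AC50: differentiated human HepaRG liver cells in serum-free induction medium.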 The procedure, abridged:
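HepaRG (human liver line), 48 h dosing in serum-free induction medium; 8 conc., half-log down from 100 uM, 0.5% DMSO vehicle, duplicates. Endpoint: SLC22A1 mRNA, qRT-PCR, housekeeping-normalized; gain/loss fit vs DMSO.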

Read-out in test [6]: Pyruvate Dehydrogenase Kinase 4 (PDK4), PDK4 (gene 5166)
The test is described as follows: LTEA_HepaRG_PDK4: Life Technologies and Expression Analysis (LTEA) Assay for Pyruvate Dehydrogenase Kinase 4 (PDK4) using HepaRG (AID 2283525). The procedure, abridged: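 In this multiplexed human HepaRG expression assay, cells are treated 48 h with test chemicals across an eight-point range starting at 100 uM. PDK4 mRNA changes, normalized to ACTB/GAPDH/POLR2A, are fitted in both directions relative to vehicle.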

Read-out in test [7]: NAD(P)H dehydrogenase [quinone] 1 (NQO1), NQO1 (gene 1728)
The test can be described thus: LTEA_HepaRG_NQO1: Life Technologies and Expression Analysis (LTEA) Assay for NAD(P)H dehydrogenase [quinone] 1 (NQO1) using HepaRG (AID 2283526). A digest of the protocol: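 HepaRG, 48 h post-plating → serum-free induction medium → test chemical 48 h (duplicate, 100 uM top, half-log x8, 0.5% DMSO) → RNA isolation → qRT-PCR, ACTB/GAPDH/POLR2A normalization; bidirectional curve fit vs DMSO baseline.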

Read-out in test [8]: Nuclear factor erythroid 2-related factor 2 (Homo sapiens) (UniProt Q16236)
The test can be described thus: LTEA_HepaRG_NFE2L2: Life Technologies and Expression Analysis (LTEA) Assay for Nuclear factor erythroid 2-related factor 2 (NFE2L2) Transcription Factor using HepaRG (AID 2283527). The procedure, abridged: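 Transcript level of NFE2L2 is the read-out, measured by microfluidic TaqMan qRT-PCR and normalized to three housekeeping genes. Human HepaRG cultures received test chemical for 48 h at up to 100 uM in half-log steps. Gain or loss of signal is fitted relative to 0.5% DMSO.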

Read-out in test [9]: Signal transducer and activator of transcription 3 (Homo sapiens) (UniProt P40763)
The test is described as follows: LTEA_HepaRG_STAT3: Life Technologies and Expression Analysis (LTEA) Assay for Signal transducer and activator of transcription (STAT3) using HepaRG (AID 2283529). The procedure, abridged:
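Read-out is STAT3 mRNA level by qRT-PCR, normalized to three housekeeping genes, in human HepaRG liver cells treated for 48 h. Concentrations ran from 100 uM downward in half-log steps; curves were fitted for gain or loss relative to 0.5% DMSO.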

Read-out in test [10]: solute carrier (SLCO1B1), SLCO1B1 (gene 10599)
The test is described as follows: LTEA_HepaRG_SLCO1B1: Life Technologies and Expression Analysis (LTEA) Assay for solute carrier (SLCO1B1) using HepaRG (AID 2283530). A digest of the protocol:
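HepaRG, serum-free induction medium, 48 h dosing, 8-pt half-log from 100 uM, 0.5% DMSO vehicle, duplicates. Readout: SLCO1B1 mRNA, qRT-PCR, ACTB/GAPDH/POLR2A normalization; up or down fit vs DMSO.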

Read-out in test [11]: sulfotransferase 2A1 (SULT2A1), SULT2A1 (gene 6822)
The test can be described thus: LTEA_HepaRG_SULT2A1: Life Technologies and Expression Analysis (LTEA) Assay for sulfotransferase 2A1 (SULT2A1) using HepaRG (AID 2283531). A digest of the protocol:
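Transcript levels of SULT2A1, quantified by qRT-PCR and normalized to three housekeeping genes, serve as the readout. Human HepaRG cultures receive test chemicals for 48 h at up to 100 uM in half-log steps, with 0.5% DMSO vehicle.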

Read-out in test [12]: Transforming Growth Factor (TGFA), TGFA (gene 7039)
The test can be described thus: LTEA_HepaRG_TGFA: Life Technologies and Expression Analysis (LTEA) Assay for Transforming Growth Factor (TGFA) using HepaRG (AID 2283532). The procedure, abridged: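 HepaRG (human liver line), 48 h exposure, 8 conc. half-log down from 100 uM, 0.5% DMSO vehicle, duplicates; serum-free induction medium. TGFA mRNA by TaqMan qRT-PCR, ACTB/GAPDH/POLR2A normalization; gain/loss fit vs DMSO.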

Read-out in test [13]: Transforming Growth Factor (TGFB1), TGFB1 (gene 7040)
The test can be described thus: LTEA_HepaRG_TGFB1: Life Technologies and Expression Analysis (LTEA) Assay for Transforming Growth Factor (TGFB1) Transporter using HepaRG (AID 2283533). A digest of the protocol: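 HepaRG, 48 h post-plating, switched to serum-free induction medium; chemicals 100 uM top, half-log, 8 pts, 0.5% DMSO, dup; 48 h exposure; RNA → Fluidigm TaqMan qRT-PCR; norm ACTB/GAPDH/POLR2A; bidirectional fit vs DMSO.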

Read-out in the next test: TIMP1, TIMP1 (gene 7076)
The test can be described thus: LTEA_HepaRG_TIMP1: Life Technologies and Expression Analysis (LTEA) Assay for TIMP1 using HepaRG (AID 2283534).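 Also: TaqMan qRT-PCR signal normalized to ACTB GAPDH and POLR2A housekeeping genes.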 The procedure, abridged:
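Readout is TIMP1 mRNA level measured by qRT-PCR and normalized to three housekeeping genes. Human HepaRG cells were treated for 48 h in duplicate at eight concentrations up to 100 uM (0.5% DMSO); gain or loss fitted against DMSO.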

Read-out in test [14]: Tumor necrosis factor receptor 1 (TNFRSF1A), TNFRSF1A (gene 7132)
The test is described as follows: LTEA_HepaRG_TNFRSF1A: Life Technologies and Expression Analysis (LTEA) Assay for Tumor necrosis factor receptor 1 (TNFRSF1A) using HepaRG (AID 2283535). A digest of the protocol: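 Read-out is TNFRSF1A transcript level by TaqMan qRT-PCR, normalized to three housekeeping genes, scored as gain or loss of signal versus 0.5% DMSO. Human HepaRG cells received test chemicals for 48 h at up to 100 uM (half-log series).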

Read-out in test [15]: Thyroid Hormone Responsive (THRSP), THRSP (gene 7069)
The test can be described thus: LTEA_HepaRG_THRSP: Life Technologies and Expression Analysis (LTEA) Assay for Thyroid Hormone Responsive (THRSP) using HepaRG (AID 2283536). A digest of the protocol: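 mRNA induction or loss relative to 0.5% DMSO vehicle was fitted bidirectionally across an eight-point curve whose highest exposure was 100 uM. Human HepaRG liver cells received chemicals in duplicate over 48 h before RNA extraction.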

Read-out in test [16]: succinate dehydrogenase complex iron sulfur subunit B (SDHB), SDHB (gene 6390)
The test is described as follows: LTEA_HepaRG_SDHB: Life Technologies and Expression Analysis (LTEA) Assay for succinate dehydrogenase complex iron sulfur subunit B (SDHB) using HepaRG (AID 2283528). A digest of the protocol:
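SDHB transcript level read by TaqMan qRT-PCR, housekeeping-normalised (ACTB, GAPDH, POLR2A), after 48 h chemical treatment of plated HepaRG cells; eight concentrations top 100 uM, half-log steps, 0.5% DMSO, duplicates; fitted both directions against DMSO.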

Read-out in test [17]: Cellular tumor antigen p53 (Homo sapiens) (UniProt P04637)
The test is described as follows: LTEA_HepaRG_TP53: Life Technologies and Expression Analysis (LTEA) Assay for Tumor Protein P53 (TP53) using HepaRG (AID 2283537). A digest of the protocol:
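TP53 transcript measured by qRT-PCR, normalized to three housekeeping genes, after 48 h treatment of human HepaRG cultures with chemicals from 100 uM downward in half-log steps (0.5% DMSO vehicle, serum-free induction medium). Up- or down-regulation fitted against DMSO.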

SMILES strings stand for the structures. The source made the active and inactive calls. The calls were made as follows: active = hit-call score of the fitted dose curve at least 0.9, where 1 is the maximum; inactive = score below 0.9.

Signal transducer and activator of transcription 3 (Homo sapiens), sequence (P40763 whole entry, looked up): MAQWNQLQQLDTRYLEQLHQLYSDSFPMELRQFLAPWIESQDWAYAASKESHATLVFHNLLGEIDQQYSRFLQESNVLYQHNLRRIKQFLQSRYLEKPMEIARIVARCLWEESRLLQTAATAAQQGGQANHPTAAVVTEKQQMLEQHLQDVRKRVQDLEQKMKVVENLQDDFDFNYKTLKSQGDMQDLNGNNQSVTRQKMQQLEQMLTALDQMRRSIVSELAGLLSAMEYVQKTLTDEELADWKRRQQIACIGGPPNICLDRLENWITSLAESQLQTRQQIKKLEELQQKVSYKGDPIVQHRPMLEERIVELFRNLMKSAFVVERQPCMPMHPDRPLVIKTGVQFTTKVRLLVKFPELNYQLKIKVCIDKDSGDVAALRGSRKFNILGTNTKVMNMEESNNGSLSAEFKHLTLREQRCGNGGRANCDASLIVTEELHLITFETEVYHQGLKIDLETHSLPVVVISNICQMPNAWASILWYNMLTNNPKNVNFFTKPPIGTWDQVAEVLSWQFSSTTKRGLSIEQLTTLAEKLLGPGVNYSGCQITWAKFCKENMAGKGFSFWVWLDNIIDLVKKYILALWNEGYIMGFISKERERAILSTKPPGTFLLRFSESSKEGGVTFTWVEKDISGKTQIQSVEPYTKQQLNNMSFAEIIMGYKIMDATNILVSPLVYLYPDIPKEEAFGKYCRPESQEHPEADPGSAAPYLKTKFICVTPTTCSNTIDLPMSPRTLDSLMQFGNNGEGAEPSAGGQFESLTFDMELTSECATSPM
Cellular tumor antigen p53 (Homo sapiens), sequence (P04637 whole entry, looked up): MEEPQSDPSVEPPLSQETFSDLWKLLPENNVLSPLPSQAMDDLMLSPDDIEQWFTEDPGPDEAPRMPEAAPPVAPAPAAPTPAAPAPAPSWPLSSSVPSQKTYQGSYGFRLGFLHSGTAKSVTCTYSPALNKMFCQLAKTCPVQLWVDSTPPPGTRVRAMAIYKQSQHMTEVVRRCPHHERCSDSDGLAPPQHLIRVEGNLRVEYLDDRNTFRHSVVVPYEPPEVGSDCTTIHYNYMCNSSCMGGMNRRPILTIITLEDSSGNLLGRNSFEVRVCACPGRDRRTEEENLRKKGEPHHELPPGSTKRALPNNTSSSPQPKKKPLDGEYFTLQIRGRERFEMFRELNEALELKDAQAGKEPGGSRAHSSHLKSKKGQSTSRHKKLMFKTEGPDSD
Nuclear factor erythroid 2-related factor 2 (Homo sapiens), sequence (Q16236 whole entry, looked up): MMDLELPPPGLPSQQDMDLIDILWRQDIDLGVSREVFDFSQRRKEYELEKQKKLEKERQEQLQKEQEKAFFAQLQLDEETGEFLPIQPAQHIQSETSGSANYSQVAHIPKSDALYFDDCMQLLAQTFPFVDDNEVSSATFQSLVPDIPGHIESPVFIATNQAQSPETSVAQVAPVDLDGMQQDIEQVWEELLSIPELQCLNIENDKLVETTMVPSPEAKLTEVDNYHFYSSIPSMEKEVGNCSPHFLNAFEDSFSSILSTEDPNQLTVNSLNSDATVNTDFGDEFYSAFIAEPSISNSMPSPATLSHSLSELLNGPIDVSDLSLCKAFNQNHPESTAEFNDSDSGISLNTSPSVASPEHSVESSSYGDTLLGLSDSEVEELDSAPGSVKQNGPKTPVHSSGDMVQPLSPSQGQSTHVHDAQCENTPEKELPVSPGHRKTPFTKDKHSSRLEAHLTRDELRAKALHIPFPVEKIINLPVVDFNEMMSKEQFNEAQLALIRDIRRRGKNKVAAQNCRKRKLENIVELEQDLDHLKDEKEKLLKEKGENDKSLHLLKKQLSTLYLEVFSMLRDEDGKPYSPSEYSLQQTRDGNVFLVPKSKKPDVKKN
Nuclear factor NF-kappa-B p105 subunit (Homo sapiens), sequence (P19838 whole entry, looked up): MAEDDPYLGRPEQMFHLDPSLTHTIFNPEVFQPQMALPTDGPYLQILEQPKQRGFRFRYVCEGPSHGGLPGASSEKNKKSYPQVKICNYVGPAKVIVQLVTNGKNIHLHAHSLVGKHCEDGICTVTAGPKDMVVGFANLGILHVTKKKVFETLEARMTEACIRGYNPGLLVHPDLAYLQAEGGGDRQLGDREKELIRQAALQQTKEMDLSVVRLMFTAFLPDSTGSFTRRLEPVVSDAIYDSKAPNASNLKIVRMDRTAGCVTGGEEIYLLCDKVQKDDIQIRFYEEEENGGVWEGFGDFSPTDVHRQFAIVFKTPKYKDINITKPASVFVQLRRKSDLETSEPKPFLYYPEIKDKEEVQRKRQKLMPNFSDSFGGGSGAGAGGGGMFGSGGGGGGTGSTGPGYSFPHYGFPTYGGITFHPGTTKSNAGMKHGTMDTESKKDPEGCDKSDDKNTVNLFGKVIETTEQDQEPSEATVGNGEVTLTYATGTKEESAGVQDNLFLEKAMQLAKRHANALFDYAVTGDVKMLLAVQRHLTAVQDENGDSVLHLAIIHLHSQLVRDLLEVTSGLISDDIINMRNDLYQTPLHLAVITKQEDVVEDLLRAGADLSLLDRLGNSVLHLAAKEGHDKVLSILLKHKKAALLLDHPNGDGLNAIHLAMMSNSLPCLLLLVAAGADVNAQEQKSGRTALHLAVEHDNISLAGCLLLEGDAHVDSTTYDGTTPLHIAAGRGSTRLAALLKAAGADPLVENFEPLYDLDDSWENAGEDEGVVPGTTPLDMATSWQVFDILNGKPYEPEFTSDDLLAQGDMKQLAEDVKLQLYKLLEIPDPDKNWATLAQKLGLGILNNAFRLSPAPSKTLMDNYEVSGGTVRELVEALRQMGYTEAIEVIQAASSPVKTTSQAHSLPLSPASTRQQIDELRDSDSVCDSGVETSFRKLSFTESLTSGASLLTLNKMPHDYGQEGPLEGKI

As to `CC(=O)[C@@]1(O)CC[C@H]2[C@@H]3CCC4=CC(=O)CC[C@]4(C)[C@H]3CC[C@@]21C`, the outcome was “inactive” in the test with MYC, MYC (gene 4609); “inactive” in test [2]; “inactive” in test [3]; “inactive” in [4]; “inactive” in [5]; “inactive” in [6]. Besides, the result in test [7], in test [8], in test [9], in test [10], in test [11] and in test [12] was inactive. In addition, the outcome was “inactive” in test [13]; “inactive” in the test with TIMP1, TIMP1 (gene 7076); “inactive” in test [14]. Further, the AC50 in test [1] was 7.76 µM (active); in [15] it was 50 µM (active).

For `CCOCCOCCO`, the outcome is “inactive” with MYC, MYC (gene 4609); “inactive” in test [1]; “inactive” in test [2]; “inactive” in test [3]; “inactive” in [4]; “inactive” in test [5]. In addition, the molecule was called inactive in test [6], in [7], in test [8], in [16], in [9] and in test [10]. The result in test [11], in test [12], in test [13], in [14], in test [15] and in test [17] was inactive.

In the case of `O=C1O[C@H]([C@H](O)CO)C(O)=C1O`, the outcome is “inactive” with MYC, MYC (gene 4609); “inactive” in test [1]; “inactive” in test [3]; “inactive” in [4]; “inactive” in test [5]; “inactive” in test [7]. The molecule was classed as inactive in test [8], in [16], in test [9], in test [11], in test [12] and in [13]. Also, the result in [14], in test [15] and in test [17] was inactive.

Take `CN(C)CCCN1c2ccccc2Sc2ccc(Cl)cc21`: the AC50 is 87.5 µM (active) with MYC, MYC (gene 4609); 18.2 µM (active) in test [1]; 78.4 µM (active) in test [2]; 78 µM (active) in test [4]; 79.4 µM (active) in test [5]; 83.9 µM (active) in [7]. The AC50 in [8] was 82.4 µM (active); in [11], 82.7 µM (active); in test [13], 12.5 µM (active); in test [15] it was 15.8 µM (active). Further, the outcome in [3] was “inactive”; in [6] it was “inactive”; in test [9], “inactive”; in test [10] it was “inactive”; in test [12], “inactive”; with TIMP1, TIMP1 (gene 7076), “inactive”. The result in [14] and in [17] was inactive.

Consider `Cc1cn([C@H]2C=C[C@@H](CO)O2)c(=O)[nH]c1=O`, for which the outcome was “inactive” with MYC, MYC (gene 4609); “inactive” in [1]; “inactive” in [3]; “inactive” in test [4]; “inactive” in test [5]; “inactive” in test [6]. For the same molecule, the outcome in test [7], in [8], in test [16], in test [9], in [10] and in test [11] was inactive. The molecule was classed as inactive in test [12], in test [13] and in [15].
